Data as given in PubChem BioAssay (EPA / NIEHS).
Where “and” joins values, the source holds several entries; their conditions need not be identical. Equal entries are not always repeated. Inconclusive results are not listed. Where a structure was tested more than once in an assay, its records may differ in their call. Calls of active or inactive are those of the source. Rule for the calls, unless noted: active = hit-call score of the fitted dose curve at least 0.9, where 1 is the maximum; inactive = score below 0.9.

Experiments:
[1] = CCTE_Mundy_HCI_Cortical_NOG_NeuriteLength: CCTE's Neurite Outgrowth Assay in rat cortical cells for Neurite Length, Mundy Lab (AID 2284213);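 note: neurites imaged about 48 to 50 h after chemical exposure began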
Method in brief: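 First, rat primary cortical cells were plated and, 2 h later, given test chemical as a 1/10 dilution. Finally, βIII-tubulin immunostaining enabled automated imaging of neurite length.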

[2] = CCTE_Mundy_HCI_Cortical_Synap_Neur_Matur_NeuriteLength: CCTE's Synaptogenesis and Neurite Maturation Assay in rat cortical cells for Neurite Length, Mundy Lab (AID 2284214)
Method in brief: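 Cultures of rat primary cortical cells received chemical at DIV 7 and were fixed at DIV 12, after glial arrest with AraC at DIV 5. Neurite length was measured by automated imaging of MAP2 immunofluorescence.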

[3] = CCTE_Mundy_HCI_Cortical_Synap_Neur_Matur_NeuriteSpotCountPerNeuron: CCTE's Synaptogenesis and Neurite Maturation Assay in rat cortical cells for Neurite Spot Count per Neuron Count, Mundy Lab (AID 2284215)
Method in brief: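 Rat primary cortical cells received AraC at DIV 5, then chemicals with a media change at DIV 7, and were fixed at DIV 12. Synaptophysin puncta on MAP2-stained neurites per neuron were counted by high-content imaging, fitted relative to DMSO.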

[4] = TAMU_PeakParms_SingleDonor1434_Chronotropy: Texas A&M University (TAMU) 1.5-hr Human Induced Pluripotent Stem Cell (iPSC)-derived Cardiomyocytes Calcium (Ca+2) Flux Assay for Cardiotoxicity: Chronotropy (changes in peak frequency) (AID 2284217); details: actives raise or lower the signal
Method in brief: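 Beat frequency of single-donor iPSC cardiomyocytes was recorded through a calcium-sensitive dye 1.5 hours after exposure to four concentrations up to 100 uM. An EC05 point of departure was derived.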

[5] = CCTE_Mundy_HCI_Cortical_Synap_Neur_Matur_SynapseCount: CCTE's Synaptogenesis and Neurite Maturation Assay in rat cortical cells for Synapse Count, Mundy Lab (AID 2284218)
Method in brief: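 Cells were plated, allowed 2 hr to attach, treated with AraC at DIV 5, then exposed to chemicals from DIV 7 until DIV 12. After fixation and MAP2/synaptophysin immunolabelling, synapses per neuron were quantified by automated imaging against DMSO.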

[6] = CCTE_Mundy_HCI_hN2_NOG_NeuriteCount: CCTE's Neurite Outgrowth Assay in human hN2 cells for Neurite Count, Mundy Lab (AID 2284219; active = hit-call score of the fitted dose curve at least 0.9, where 1 is the maximum)
Method in brief: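 In this morphology assay, hNP1-derived neurons received test chemical 2 h post-plating and were fixed two days later in warm paraformaldehyde/sucrose containing Hoechst 33342. Neurites, labelled by rabbit anti-βIII-tubulin (1:800) and Alexa Fluor-488 (1:500), were counted automatically.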

[7] = CCTE_Mundy_HCI_hN2_NOG_NeuriteLength: CCTE's Neurite Outgrowth Assay in human hN2 cells for Neurite Length, Mundy Lab (AID 2284220; active = hit-call score of the fitted dose curve at least 0.9, where 1 is the maximum)
Method in brief: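 Using βIII-tubulin immunofluorescence and Hoechst nuclear counterstain, this component quantifies neurite length in hNP1-derived neurons.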

[8] = CCTE_Mundy_HCI_hN2_NOG_NeuronCount: CCTE's Neurite Outgrowth Assay in human hN2 cells for Neuron Count, Mundy Lab (AID 2284221; active = hit-call score of the fitted dose curve at least 0.9, where 1 is the maximum)
Method in brief: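 Read-out is the number of betaIII-tubulin-positive neurons imaged by automated high-content analysis, with DMSO as negative control.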

[9] = CCTE_Mundy_HCI_Cortical_Synap_Neur_Matur_CellBodySpotCount: CCTE's Synaptogenesis and Neurite Maturation Assay in rat cortical cells for Cell Body Spot Count, Mundy Lab (AID 2284223)
Method in brief: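 Rat primary cortical cultures received AraC at DIV 5 to arrest glia, were dosed with chemical at DIV 7 with media change, and were fixed at DIV 12 (288.33 h). Synaptophysin puncta on MAP2-positive cell bodies per neuron were counted by high-content imaging versus DMSO.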

[10] = UKN4_HCS_LUHMES_cell_viability: Viability Assessment in the University of Konstanz (UKN) Leist Lab Neurite Outgrowth Assay in human LUHMES cells (UKN4) (AID 2284232)
Method in brief: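 Cells switched to differentiation medium at day 0, replated on day 2 in medium lacking cAMP and GDNF, and compound-treated once attached. Live staining began 23.5 h later, imaging followed at 24 h.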

[11] = UKN2_HCS_IMR90_cell_viability: Viability Assessment in the University of Konstanz (UKN) Leist Lab Neural Crest Cell Migration Assay in human induced IMR90 Pluripotent Stem Cells (UKN2) (AID 2284233);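 note: viability of neural crest cells differentiated from IMR90 iPSC measured by calcein-AM fluorescence imaging; cells exposed to compound for 24 h after a 24 h migration phase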
Method in brief: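 cMINC format, iPSC-derived neural crest (IMR90); 24 h migration (EGF/FGF, N2-S), then 24 h toxicant. Calcein-AM/H-33342 stain 30 min; fluorescence intensity by HCS; DMSO-normalised, bidirectional fitting.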

[12] = TAMU_HCS_1.5hr_SingleDonor1434_Cytotoxicity: Cytotoxicity Assessment using High-content Screening (HCS) Fluorescent Imaging for the Texas A&M University (TAMU) 1.5-hr Human Induced Pluripotent Stem Cell (iPSC)-derived Cardiotoxicity Assay (AID 2284234; active = hit-call score of the fitted dose curve at least 0.9, where 1 is the maximum)
Method in brief: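 Nuclear counts from Hoechst 33342 imaging define cytotoxicity here, with EC10 (10% cell-count loss relative to DMSO) as point of departure. iPSC cardiomyocytes received 0.2-100 uM test chemical in 0.5% DMSO for 1.5 h at 37 C.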

[13] = CCTE_Mundy_HCI_Cortical_NOG_NeuronCount: CCTE's Neurite Outgrowth Assay in rat cortical cells for Neuron Count, Mundy Lab (AID 2284236; active = hit-call score of the fitted dose curve at least 0.9, where 1 is the maximum;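 note: neurons counted by imaging betaIII-tubulin and Hoechst stained cortical cells; cells exposed to compound for about 48 hours before fixation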)
Method in brief: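 Read-out: neuron number by high-content imaging of betaIII-tubulin (Alexa Fluor-488) and Hoechst-labelled rat primary cortical cells.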

[14] = CCTE_Mundy_HCI_Cortical_NOG_BPCount: CCTE's Neurite Outgrowth Assay in rat cortical cells for Branch Point Count, Mundy Lab (AID 2284237);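 note: branch points counted about two days after chemical exposure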
Method in brief: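 Measured 50.33 h after dosing, this morphology endpoint uses rat primary cortical cultures labelled for betaIII-tubulin. Branch points are quantified by high-content imaging, with DMSO as negative control and baseline.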

[15] = CCTE_Mundy_HCI_hNP1_Casp3_7: CCTE's Caspase-Glo 3/7 Assay in human neuroprogenitor cells for Apoptosis, Mundy Lab (AID 2284240)
Method in brief: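 Neuroepithelial-lineage stem cells from WA09 embryonic cells were treated with chemicals after 40–44 h of culture. Twenty-four hours later, caspase-3/7 activation was detected luminescently after a 30 min room-temperature reagent step, with DMSO as baseline.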

[16] = CCTE_Mundy_HCI_hNP1_CellTiter: CCTE's Cell Titer-Glo 2 Assay in human neuroprogenitor cells for Viability, Mundy Lab (AID 2284241; active = hit-call score of the fitted dose curve at least 0.9, where 1 is the maximum;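 note: a hit is a drop in ATP luminescence versus DMSO meaning reduced viability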)
Method in brief: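 Measures ATP content in human neural progenitors derived from WA09 embryonic cells. Read-out at 26.5 hours after dosing, with DMSO serving as the negative control and baseline.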

[17] = CCTE_Mundy_HCI_Cortical_Synap_Neur_Matur_NeuronCount: CCTE's Synaptogenesis and Neurite Maturation Assay in rat cortical cells for Neuron Count, Mundy Lab (AID 2284242; active = hit-call score of the fitted dose curve at least 0.9, where 1 is the maximum;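 note: neuron number from Hoechst nuclei and MAP2 staining by high-content imaging; hits reduce neuron count versus DMSO baseline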)
Method in brief: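 Cortical cells from rat are plated, treated with AraC at DIV 5, and exposed to test chemicals with a media change at DIV 7. At DIV 12 they are fixed and immunostained (MAP2, synaptophysin), and imaged neuron counts are compared against DMSO controls.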

[18] = IUF_NPC2c_oligodendrocyte_migration_120hr: Leibniz Research Institute for Environmental Medicine (IUF) 120-hour Neural Progenitor Cell Migration Assay for Oligodendrocyte Migration (NPC2c) (AID 2284297);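 note: O4-positive oligodendrocyte migration distance divided by radial glia migration distance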
Method in brief: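 Human fetal cortex-derived neural progenitor spheres (0.3 mm) were plated on poly-D-lysine/laminin in N2 differentiation medium and exposed to 7 concentrations for 120 h, with half-medium renewal at day 3. Oligodendrocyte migration distance was normalized to radial glia migration, relative to DMSO.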

Measured: AC50

[CH3][Hg][Cl]
inactive: [9]
active: [1] 222 nM and 316 nM | [2] 428 nM | [3] 576 nM | [4] 21200 nM | [5] 582 nM | [6] 118 nM | [7] 99 nM | [8] 172 nM | [10] 381 nM | [11] 5000 nM | [12] 8350 nM | [13] 708 nM and 631 nM | [14] 244 nM | [15] 1150 nM | [16] 9570 nM | [17] 850 nM | [18] 128 nM
